Experimental data from PubChem BioAssay AID2711 (National Center for Advancing Translational Sciences (NCATS), 2010).
The list shows a part of the results. Entries that show only a call come without a potency. Results filed as inconclusive are left out. Calls of active or inactive are those of the source. Calls come from the whole dose curve; as a rule, active = well fitted inhibition curve with a large enough effect; inconclusive = small, poorly fitted or top-dose-only effect; inactive = no such curve, though single readings can be large or run the other way.

Experiment: Counterscreen for RECQ1 Inhibitors: ADP Fluorescence Polarization Displacement Assay; note: nearly all actives have a fitted effect of over 45% in size
Details: series mostly up to 228 µM
Description: In order to gain further insight into the mode of action of the RECQ1 screening hits, we have profiled them in a set of miniaturized fluorescence polarization assays designed to report on compounds which competitively displace either co-substrate (ATP or DNA). The appropriate fluorescently-labeled probe was used: BODIPY Texas Red-labeled ADP was expected to be competed off by ATP-competitive inhibitors, while single-TAMRA labeled forked-duplex or short single-stranded DNA molecules served as probes for DNA-competitive compounds.
Three uL of reaction buffer (25 mM Tris-HCl (pH 8.0), 5 mM NaCl, 2 mM MgCl2, 1mM DTT, 0.01% Tween- 20, and 2.5 ug/ml poly(dI-dC), containing 300 nM RECQ1 and 500 nM BODIPY Texas Red-ADP (Invitrogen) were dispensed into a 1536-well Greiner black assay plate via solenoid-valve based nanoliter dispensers; 500 nM BODIPY Texas Red-ADP without RECQ1 protein served as a fully-displaced control. Compounds (23 nl each in columns 5-48) were transferred via a Kalypsys pintool equipped with a 1536-pin array. The plates were incubated for 15 min at room temperature and were then transferred into a ViewLux high-throughput CCD imager, where the endpoint fluorescence polarization was measured using 525 nm excitation and 598 nm emission protocol.
Potency is the fitted concentration of half-maximal effect.

Question: With O=C(NC(Cc1ccccc1)C(=O)N1CCCC1C(=O)O)c1ccccc1 (configuration not stated) as the compound, how does the Potency read?
Answer: inactive

Question: Which Potency does the source give for O=C(OCC1O[C@@H](OC(=O)c2cc(O)c(O)c(O)c2)[C@@H](OC(=O)c2cc(O)c(O)c(O)c2)[C@@H](OC(=O)c2cc(O)c(O)c(O)c2)[C@@H]1OC(=O)c1cc(O)c(O)c(O)c1)c1cc(O)c(O)c(O)c1 (some centres not stated) here?
Answer: inactive

Question: With O=C(N/N=C/c1sc(N2CCCCC2)nc1-c1cccs1)c1cccnc1 as the compound, how does the Potency read?
Answer: inactive

Question: With O=C(NCc1ccccc1)C1=C[C@@H](C2CCCCC2)C[C@@H](OCc2ccc(CO)cc2)O1 as the compound, how does the Potency read?
Answer: inactive

Question: Which Potency does the source give for CC1Cc2ccccc2N1C(=O)CSc1nnc(-c2ccc(S(=O)(=O)N3CCCC3)cc2)n1C (configuration not stated) here?
Answer: inactive

Question: With CC(C)C1N=C2c3ccccc3N=C(SCC(=O)c3ccc(O)c(O)c3)N2C1=O (configuration not stated) as the compound, how does the Potency read?
Answer: inactive

Question: With O=C(CCn1nnc2ccccc2c1=O)N[C@@H](Cc1c[nH]c2ccccc12)C(=O)O as the compound, how does the Potency read?
Answer: inactive

Question: Which Potency does the source give for O=C(O)CCn1c(SCc2cc(=O)n3ccccc3n2)nc2ccsc2c1=O here?
Answer: inactive

Question: Which Potency does the source give for COc1cc(C2C(C(=O)c3ccc(C)o3)=C(O)C(=O)N2CCc2ccccc2)ccc1O (configuration not stated) here?
Answer: inactive

Question: For CC(=O)Nc1ccc(Nc2c3ccccc3nc3ccccc23)cc1, which Potency is on record?
Answer: inactive

Question: For c1ccc(CSc2nnc(-c3ccco3)c(-c3ccco3)n2)cc1, which Potency is on record?
Answer: 50.1 µM (active)

Question: With O=C(NC(Cc1c[nH]c2ccccc12)C(=O)O)/C(=C/c1ccco1)NC(=O)c1ccccc1 (configuration not stated) as the compound, how does the Potency read?
Answer: inactive
